# About 19,000 (20%) of roughly 96,000 compounds were called active. A selection follows. A number with no mark means an inactive call.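 How the source made its calls: active means blocking of liver enzyme CYP2C9 beyond about 50% at 5 µM (limit read from the data); inactive means the rest.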
# Biological target: Cytochrome P450 2C9 (Homo sapiens) (UniProt P11712)
# Assay: blockers of cytochrome P450 2C9 activity – biochemical, luminescence, ADME assay, primary screen (AID 777)
# Conditions: CYP2C9 Supersomes, luciferin-H conversion, at 5 µM, active compounds read high
# Sequence of Cytochrome P450 2C9 (Homo sapiens) (P11712 whole entry, looked up): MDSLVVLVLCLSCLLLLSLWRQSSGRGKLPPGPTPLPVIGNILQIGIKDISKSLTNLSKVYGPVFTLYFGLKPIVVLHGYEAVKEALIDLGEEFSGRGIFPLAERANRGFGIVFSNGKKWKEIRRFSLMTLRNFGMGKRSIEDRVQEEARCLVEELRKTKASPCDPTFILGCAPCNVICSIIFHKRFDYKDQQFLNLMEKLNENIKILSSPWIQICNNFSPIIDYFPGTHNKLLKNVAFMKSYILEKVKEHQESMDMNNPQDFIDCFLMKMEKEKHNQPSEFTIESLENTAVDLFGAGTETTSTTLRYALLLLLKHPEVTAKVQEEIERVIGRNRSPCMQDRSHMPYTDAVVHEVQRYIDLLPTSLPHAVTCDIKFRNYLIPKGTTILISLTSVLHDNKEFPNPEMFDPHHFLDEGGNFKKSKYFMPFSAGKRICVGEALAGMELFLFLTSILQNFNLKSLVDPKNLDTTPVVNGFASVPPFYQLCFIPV
row,SMILES,inhibition
1,COc1cc(OC)c(-n2c(C)cc(C=O)c2C)cc1Cl,16.9%
2,COC(=O)C1C(=O)c2c([nH]c(C(=O)OCCSC)c2C)CC1C (stereo unspecified),32.8%
3,COc1ccc(CCn2c(-c3ccco3)nc3nc4ccccc4nc32)cc1OC,34.7%
4,O=C(Cn1nc(Cc2cccnc2)c2ccccc2c1=O)NCC1COc2ccccc2O1 (stereo unspecified),66.1% (active)
5,CC(C)(C)c1cc(C(=O)NCc2cccnc2)ccn1,12.2%
6,Cc1cc2nc(C)n(CCCNC(=O)Nc3ccccc3)c2cc1C,44.6%
7,Cc1nnc(SCCCn2c(N3CCCCC3)nc3c2c(=O)[nH]c(=O)n3C)s1,59.5% (active)
8,Cc1ccc(CN2C(=O)CCC2C(=O)NCCCN2CCCCC2C)cc1 (stereo unspecified),0%
9,O=C(Nc1nnc(CCOCCOCCc2nnc(NC(=O)c3ccco3)s2)s1)c1ccco1,19.4%
10,CCOc1ccc(CN(Cc2ccco2)S(=O)(=O)c2ccc(-n3cnnn3)c(OC)c2)cc1,65.1% (active)
11,CCN1CCC(=NNC(=O)c2ccc(C)c([N+](=O)[O-])c2)CC1,7.3%
12,COc1cc(C(=S)N2CCOCC2)cc(OC)c1OC(=O)c1cc([N+](=O)[O-])cc([N+](=O)[O-])c1,-5%
13,CCCOC(=O)Cc1c(O)c2ccccc2[nH]c1=O,-19.5%
14,Cc1cccc(NC(=O)Cn2cc(C(=O)c3ccco3)c3ccccc32)c1,27.3%
15,COc1ccc(Cl)cc1S(=O)(=O)N1CCN(CC(=O)C(C)(C)C)CC1,-142%
16,CCCc1nc2scc(-c3ccc(C)cc3)c2c(=O)n1N,27.6%
17,CCOc1ccccc1N(CC(=O)NC1CCCCC1)C(=O)CCCC(=O)Nc1ccccn1,79.8% (active)
18,CCN(CC(=O)NC1CCS(=O)(=O)C1)c1nc(-c2cccnc2)nc2ccccc12 (stereo unspecified),3.9%
19,COc1ccc(-n2nc(C(=O)NCC(=O)Nc3cccc(C)n3)c3ccccc3c2=O)cc1,23.8%
20,COc1ccc(CCNC(=O)c2ccc3c(c2)NC(=O)C(N2CCOCC2)S3)cc1OC (stereo unspecified),50.1% (active)
21,Cc1ccc(N(NC(=O)C(C)(C)O)C(=O)c2ccccc2)cc1C,2.5%
22,O=C(Nc1ccccc1N1CCCCC1)c1ccc2nccnc2c1,28.1%
23,COCCNC(=O)COc1ccccc1C,4.4%
24,Cc1ccc(NC(=O)CN2CCc3ccccc3C2)cc1,87.4% (active)

row,SMILES,inhibition
1,O=C(CSc1nnc(-c2ccc(NS(=O)(=O)c3ccccc3)cc2)o1)NCC1CCCO1 (stereo unspecified),92.2% (active)
2,COC(=O)c1cc(Cl)c(NC(=O)c2ccco2)cc1OC,-135%
3,Cc1ccc(S(=O)(=O)NCC(C)NS(C)(=O)=O)cc1 (stereo unspecified),60.2% (active)
4,CCCCC(=O)N1CC2(C)CN(C(=O)CCCC)CC(C)(C1)C2=O,-4%
5,Cc1[nH]n(-c2ccccc2)c(=O)c1CCOC(=O)c1ccc(C(F)(F)F)cc1,-11.8%
6,O=S(=O)(NCc1ccccc1Cl)c1cnc[nH]1,28.8%
7,O=C1CCCC(O)=C1C=NCCc1ccccc1,6.6%
8,Cc1cc(C(=O)CSc2nc(N)cc(=O)[nH]2)c(C)n1CCc1ccc(Cl)cc1,11.4%
9,CC(=O)N1CCc2cc(S(=O)(=O)Nc3ccccc3N3CCN(C)CC3)ccc21,2%
10,O=C(Cc1ccc2c(c1)CCCC2)Nc1ccccc1Cl,13.7%
11,CSCCC(NC(=O)C1CCC(C)CC1)C(=O)NCc1ccco1 (stereo unspecified),10.7%
12,Cn1nnnc1SCC(=O)Nc1ccccc1C(=O)NC1CC1,10.7%
13,CC(C)CC(=O)Nc1cc(C(F)(F)F)ccc1N1CCOCC1,9.9%
14,Cc1ccc(NC(=O)CN2CCC3(O)CCCCC3C2c2ccc3c(c2)OCO3)c(C)c1 (stereo unspecified),90.4% (active)
15,COc1ccc(N(CCC#N)S(=O)(=O)c2ccc(Cl)cc2)cc1,19.8%
16,FC(F)(F)c1cccc(-c2cc3ccccc3nc2N2CCCC2)c1,11.5%
17,Cc1cc(/C=C2/SC(=O)N(CC(=O)OC(C)C)C2=O)c(C)n1C,5.9%
18,O=C(Nc1ccc2c(c1)OCCO2)C1CCCN(c2ncccn2)C1 (stereo unspecified),-3.8%
19,Cc1cc(-c2ccccc2)n2nc(C)c(-c3ccccc3)c2n1,-9.3%
20,Cc1ccc(N(CC(=O)Nc2cc(C)cc(C)c2)S(=O)(=O)c2cccc3nonc23)cc1,48.7%
21,C=CCNC(=S)NNc1ncnc2sc3c(c12)CC(C)(C)OC3,19.6%
22,NS(=O)(=O)c1ccc(NS(=O)(=O)/C=C/c2ccccc2)cc1,47.3%
23,O=C1Nc2ccc(Br)cc2/C1=N/N=C/C1=C(N2CCOCC2)C(=C\c2ccccc2)/CC1,84.9% (active)
24,Cc1cc2c(=O)n(C)c(SCC(=O)c3cc4ccccc4o3)nc2s1,95.9% (active)

row,SMILES,inhibition
1,O=C(c1ccco1)N1CCN(c2cccc(Cl)c2)CC1,17.6%
2,CCN(CC)S(=O)(=O)c1cc(C(=O)Nc2ccccn2)ccc1C,38.8%
3,O=C(c1ccc(=O)[nH]c1)N(Cc1ccco1)C1(C(=O)NC2CCCCC2)CCCCC1,-8.6%
4,COCCn1nnnc1C(c1ccccc1Cl)N1CCN(c2ccccc2OC)CC1 (stereo unspecified),39.5%
5,CCOC(=O)c1c(NC(=O)c2ccc(Br)o2)sc2c1CCCC2,10.2%
6,CCOC(=O)CSc1nnc(-c2cccc(Br)c2)o1,-12.3%
7,Cc1nc2c(-c3ccccc3)c(C)[nH]n2c(=O)c1Cl,43.9%
8,C=CCCC(=O)Nc1nc(C)c(-c2csc(Nc3ccc(Cl)cc3)n2)s1,38.2%
9,COc1ccc(NC(=S)N2N=CCC2c2ccccc2)cc1 (stereo unspecified),10.8%
10,Cc1ccc(C)c(N2C(=O)CS/C2=N\NC(=O)c2ccccc2Cl)c1,77.7% (active)
11,O=C(Nc1cccc(-c2nnc(-c3ccccc3)o2)c1)C1CCCO1 (stereo unspecified),27.5%
12,c1ccc(COc2ccccc2CNCc2cccnc2)cc1,-14.1%
13,COc1cc2c(cc1NC(=O)CN1CCN(S(=O)(=O)c3ccc(F)cc3)CC1)oc1ccccc12,78.7% (active)
14,CC1(C)CC(=O)C=C(NC2CC(C)(C)NC(C)(C)C2)C1,9.6%
15,NC(=O)CSC1=Nc2ccccc2C2=NC(CCC(=O)NCc3ccc(F)cc3)C(=O)N12 (stereo unspecified),16.8%
16,O=C(O)C1CCCCC1C(=O)Nc1ccc(Cl)cc1 (stereo unspecified),9.3%
17,O=C(CN1C(=O)NC2(CCCCC2)C1=O)NCCC1=CCCCC1,-1.7%
18,COc1ccc(C2=NOC3(CC(=O)N(c4ccc(Cl)cc4)C3=O)C2)c(OC)c1 (stereo unspecified),23%
19,Clc1ccccc1SCc1nc2ccccc2[nH]1,36.9%
20,Cc1ccc(CNC(=O)C2CCCN(S(C)(=O)=O)C2)cc1 (stereo unspecified),-3.4%
21,CCOC(=O)Cn1c(-c2cccnc2Cl)nc2ccccc21,10.6%
22,Cc1nn(-c2ccccc2)c2c1C(=O)NC(=O)C(C)(C)C2,14.9%
23,CC(=O)c1ccc2c(ccc3ccccc32)c1,40.7%
24,C=C(C)COc1ccc(-c2n[nH]c(C)c2-c2ccccc2OC)c(O)c1,54.9% (active)

row,SMILES,inhibition
1,Cc1cc(-n2nc(C)cc2C)n2nc(C)c(-c3ccccc3)c2n1,25.1%
2,CSc1nc2nc3c(c(=O)n2[nH]1)CCC3,-13.2%
3,COC(=O)c1ccccc1Sc1c(/C=N/OCc2ccc(Cl)cc2)c(C(F)(F)F)nn1C,89.6% (active)
4,Cc1ccc(NC(=O)NCC(c2cccnc2)N2CCOCC2)cc1 (stereo unspecified),2.5%
5,CCOc1cccc(SCc2noc(C(=O)NC(C)C)c2C(=O)O)c1,73.7% (active)
6,CC(C)Nc1nc(N(c2ccccc2)c2ccccc2)nc(-n2ccnc2)n1,29%
7,CCOC(=O)CSc1nnc(CNC(=O)c2ccco2)n1-c1ccc(F)cc1,-0.1%
8,Cc1ccc(C2CC(c3cccc(C)c3)n3nc(N)nc3N2)cc1 (stereo unspecified),11.1%
9,CCOc1ccccc1NC(=O)CCc1ccc(C)o1,-185%
10,COC(=O)c1ccc(C2C(Oc3ccccc3C)C(=O)N2CCc2ccc(OC)c(OC)c2)cc1 (stereo unspecified),54.9% (active)
11,Cc1nc2ccc(S(=O)(=O)NC(C(=O)N3CCCCCC3)C(C)C)cc2s1 (stereo unspecified),26.6%
12,CCCCSc1nc2c(c(=O)n1CC)SC(C)C2 (stereo unspecified),51.2% (active)
13,Cc1nn(C)c(C)c1S(=O)(=O)N1CCc2ccccc21,-33.4%
14,Cc1ccc(C2C(C#N)C(C#N)N3CCCN23)cc1 (stereo unspecified),-8.1%
15,COc1ccccc1-c1nc(C(F)(F)F)c(OC)o1,17%
16,CCOC(=O)C1CCCN(C(=O)c2ccc(CS(=O)(=O)c3ccc(Br)cc3)o2)C1 (stereo unspecified),49.8%
17,O=C1CCCc2c1[nH]c1ccc(Br)cc21,19.2%
18,O=C(c1ccccc1)c1cc(-c2ccccn2)c(N2CCOCC2)s1,25%
19,COC(=O)c1ccccc1NC(=O)Cn1nc(C(F)(F)F)c2c1CCC2,17.4%
20,COC(=O)Nc1c(C)n(C)n(-c2ccccc2)c1=O,-15.1%
21,O=C(Nc1ccccc1)OCc1cc(-c2ccc(Cl)cc2)on1,16.9%
22,Cc1cccc(-n2c(O)c(C=Nc3ccccc3N)c(=O)[nH]c2=O)c1,0.2%
23,Cc1ccc(-c2nc(C)sc2CC(=O)O)cc1,5.6%
24,Cc1nc(Nc2ccc3c(c2)OCCO3)c2nnn(Cc3ccccc3Cl)c2n1,93.2% (active)

# Source: PubChem BioAssay AID777 (Sanford-Burnham Center for Chemical Genomics, 2007)
